Screening data: PubChem BioAssay, National Center for Advancing Translational Sciences (NCATS)
Shiga toxin inh = blocks Shiga toxin action in Vero cells; Vero cells, Shiga toxin protein synthesis inhibition reporter; inhibition, % at 38.7 µM; 290,000 tested, 9.2% active; AID 2315; in the data active means inhibition mostly above about 28%, no sharp cut-off; inactive means mostly below about 43%; further: 0% is about no effect
AmpC inh detg = AmpC beta-lactamase inhibition with detergent present; P00811; AmpC hydrolysis of nitrocefin, absorbance 480 nm, 0.01% Triton; Potency, µM (highest dose often 114 µM), for inactives: at the highest dose activity change, negative = inhibition, hits mostly inhibitors; 370,000 tested, 0.041% active; AID 485294;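 further: potency means the concentration at half of the fitted maximal effect; 0% = no-compound wells and -100% = no-enzyme wells; nearly all actives have a fitted effect of over 25% in size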
Target sequence (P00811 whole entry, looked up): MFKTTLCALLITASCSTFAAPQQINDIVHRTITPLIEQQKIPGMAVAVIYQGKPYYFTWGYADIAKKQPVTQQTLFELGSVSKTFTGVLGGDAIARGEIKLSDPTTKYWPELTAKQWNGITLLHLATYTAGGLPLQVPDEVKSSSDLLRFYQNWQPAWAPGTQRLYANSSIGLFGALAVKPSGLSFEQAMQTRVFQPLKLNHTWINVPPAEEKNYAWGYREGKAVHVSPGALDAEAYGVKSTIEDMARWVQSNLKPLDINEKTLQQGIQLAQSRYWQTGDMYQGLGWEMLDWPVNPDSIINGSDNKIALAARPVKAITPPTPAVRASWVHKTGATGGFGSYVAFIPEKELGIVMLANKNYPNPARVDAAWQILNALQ
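20 mM phosphate pH 7.0 + 0.01% (detergent screen) or 0.0001% Triton X-100; 5.3 nM AmpC reagent; cpd preinc 15 min RT; nitrocefin (800 uM stock) to start; A480 q20 s × 4 min; Activity was normalised to no-enzyme and no-compound control wells.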
AmpC no deterg = AmpC beta-lactamase inhibition without detergent; P00811; AmpC nitrocefin hydrolysis, absorbance 480 nm, 0.0001% Triton; Potency, µM (titrated, usually from 57.1 µM), without a hit: top-dose activity change, negative = inhibition, hits mostly inhibitors; 330,000 tested, 0.52% active; AID 485341;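 further: potency means the concentration at half of the fitted maximal effect; plate controls were no compound for no effect and no enzyme for full effect; nearly all actives have a fitted effect of over 20% in size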
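20 mM phosphate pH 7.0 + 0.01% (detergent screen) or 0.0001% Triton X-100; 5.3 nM AmpC reagent; cpd preinc 15 min RT; nitrocefin (800 uM stock) to start; A480 q20 s × 4 min; Activity was normalised to no-enzyme and no-compound control wells.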
NS1 function inh = influenza NS1 inhibition. Potency, µM (titrated, usually from 46.1 µM), inactives show at the top dose activity, positive = more growth. 270,000 tested, 0.4% active; calls by dose curve; further: potency means the concentration at half of the fitted maximal effect; actives are rising curves; nearly all actives have a fitted effect of over 50% in size
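Read-out: OD600 growth recovery of NS1-expressing budding yeast. Cells grown overnight at 30C in -URA glucose medium, washed, resuspended and diluted 1:100 in 2% galactose assay medium, pH 6.0. Same strain lacking NS1 served as positive control.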
CHX counter = affects cycloheximide protein synthesis inhibition readout, counter-screen; AID 2314; 300,000 tested, 12% active; cell reporter, cycloheximide protein synthesis inhibition counterscreen; max response, %; in the data active means max response mostly above about 13%, no sharp cut-off; inactive means mostly below about 14%; further: read at 38.3 µM for the half of the compounds with a filed dose; 0% is about no effect
Starred values were filed as active, the others as inactive; u = inconclusive; x = no result given; + = active, no number; ! = not active in a repeat; [ ] = dose if it differs, or a comment. Many of the other results were omitted from the sample, so hits are more common in it than they were. Unless noted, the call rests on the fitted dose curve; in most records, active means well fitted curve in the direction sought with a large enough effect; inconclusive means small, poorly fitted or top-dose-only effect, or another doubt; inactive means no such curve, though single readings can be large; an effect the other way counts as inactive or inconclusive.

SMILES | Shiga toxin inh | AmpC inh detg | AmpC no deterg | NS1 function inh | CHX counter
CCn1c(C)nc2cc(C(=O)NNC(=S)Nc3ccccc3OC)ccc21 | 33* | 0% | -25% | 0% | 20*
Cc1nn(-c2ccccc2)cc1/C=N/NC(N)=S | 40* | 5% | -32% | -1% | 13
COc1ccc(C(=O)OCC(=O)c2ccc3c(c2)NC(=O)CO3)cc1OC | x | x | -22% | x | x
Cc1cc(C)n(C(=O)c2cc3c(s2)CCCC3)n1 | 89* | -10% | -20% | -17% | 19
CC1=CC(C)=Nc2ccc(C)cc2N1 | 94*! | -3% | -27% | -2% | 27*
Cc1c(Cl)cccc1NC(=S)NN1CCOCC1 | -10 | 0% | -19% | 2% | -2
O=C(NCc1cccs1)c1ccc(N2CCCC2=O)cc1 | 53* | 1% | -5% | -15% | 36*
CCCCN(CC)C(=O)CSc1c2c(nc3ccc(Cl)cc13)CCCC2 | x | 0% | x | x | x
COc1cc(/C=N/NC(=O)c2ccc(COc3cc(C)ccc3C(C)C)cc2)cc(OC)c1O | 20* | 3% | -21% | 27% | 34*
O=C(/C=C/c1ccccc1)Nc1cccc(C(=O)O)c1 | 24* | 3% | -15% | 6% | 35*
O=C(NCc1ccc2c(c1)OCO2)c1cccnc1Cl | 12 | 3% | -11% | x | 9
O=C(NCC(=O)N1CCCC1)c1ccc(Cl)cc1 | 27* | 1% | -23% | 14% | 16*
CCOc1ccc(-c2nc3n(c(=O)c2C#N)CCCS3)cc1 | 1 | -10% | -15% | -2% | 2
COc1ccccc1OC(=O)c1cc2ccccc2oc1=O | 18 | u | -20% | -26% | 0
COc1cc(Cl)c(C)cc1NC(=O)Cn1c2ncccc2c(=O)n1-c1ccccc1 | x | -6% | x | x | x
Cc1ccc(Cl)cc1NC(=O)C1CCN(C(=O)c2cnn(-c3ccccc3)c2-n2cccc2)CC1 | x | 12% | x | x | x
CCOc1ccccc1Nc1nc(-c2sc(NC(=O)c3ccco3)nc2C)cs1 | 27 | 3% | -21% | 21% | 14
O=C(NC(=S)Nc1ccccn1)c1cccc([N+](=O)[O-])c1 | 76* | 7% | -14% | 0% | 43*
CCn1cc(CN2CCCC(C(=O)Nc3ccc(-c4nc5ccccc5[nH]4)cc3)C2)c(C)n1 (stereo unspecified) | 34 | 2% | 4% | 3% | 26*
COc1ccccc1OCCCn1c(=O)sc2ccccc21 | 103 | -13% | -10% | -24% | 28*
O=C(NCc1ccco1)c1cc2cc(Br)ccc2o1 | 87* | -3% | -33% | -29% | 35*
O=C(Nc1cccc(-c2nc3ccccc3s2)c1)c1cc(-n2cnnc2)ccc1Cl | 58 | -5% | 94% | 19% | 30*
Cc1cc(NS(=O)(=O)c2ccc(NC(=O)/C=C/c3c(F)cccc3Cl)cc2)no1 | -2 | 0% | -50% | -8% | -5
O=C(N/N=C/c1ccc[nH]1)c1sc2ccccc2c1Cl | 146* | 6% | -28% | -113% | 47*
S=C(Nc1ccc(Br)cc1)Nc1ccc2c(c1)OCCO2 | 103* | -6% | -29% | -17% | 58*
SMILES | Shiga toxin inh | AmpC inh detg | AmpC no deterg | NS1 function inh | CHX counter
Cc1ccc(C(=O)NC(=C(Cl)Cl)S(=O)(=O)c2ccc(Cl)cc2)cc1 | 87* | 3% | -33% | 3% | 48*
C=CCN1CCN(c2ccncc2S(=O)(=O)N2CCOCC2)CC1 | -27 | 1% | -8% | 0% | -1
O=C(Nc1cccc(/C=C/c2nc3ccccc3c(=O)[nH]2)c1)c1ccccc1Cl | 39 | -7% | -20% | -1% | 11*
CC1(C(=O)Nc2ccc3c(c2)OCO3)CC1(Cl)Cl (stereo unspecified) | 29* | -4% | -18% | 9% | 16*
CN(C)/C=C1\C(=O)N(c2ccc(Cl)cc2)CS1(=O)=O | 86* | 5% | -28% | 4% | 36*
COc1ccc2c(c1)S(=O)(=O)c1ccccc1N2 | -4 | 5% | -45% | 1% | -2
CC(C)c1nnc(SCC(=O)NC(C)(C)C)n1C | 18 | -7% | -12% | 1% | -2
N/C(Cc1ccc([N+](=O)[O-])cc1)=N\OC(=O)Cc1ccccc1 | -8 | -13% | -16% | -22% | 11
Cc1nc(NC(=O)C2CCCC2)sc1Cc1ccc2c(c1)OCO2 | 52 | -11% | -39% | -16% | 22*
CCCNC(=O)CN1C(=O)NC(CC)(c2ccc(F)cc2)C1=O (stereo unspecified) | -10 | u | -5% | -3% | -5
CC(C)Oc1cccc(C(=O)NC(=S)Nc2cccc(NC(=O)c3ccccc3Cl)c2)c1 | -7 | -19% | 3.2µM* | 23% | 9
Cc1ccc2c(c1)c1c3n2CCN(C(=O)CCl)C3CCC1 (stereo unspecified) | 24 | 4% | 21% | -25% | 9.8*
COc1ccc(CNC(=O)Cn2nnc(-c3ccc(C(F)(F)F)cc3)n2)cc1 | x | 8% | x | x | x
CCC(CC)NC(=O)c1oc2ccccc2c1COc1ccccc1 | 25 | 8% | -2% | 15% | 8.4*
CCC(C)NC(=O)C(=O)Nc1c2c(nn1-c1ccccc1)CS(=O)(=O)C2 (stereo unspecified) | x | 10% | x | x | x
CC(Nc1ccccc1N1CCCCC1)C(=O)N1CCc2ccccc21 (stereo unspecified) | 24 | 3% | -18% | x | 11
COc1ccc(Cc2nc3ccc(C(=O)N(C)CCn4ccnc4)cc3o2)cc1OC | 63* | 5% | 18% | 15% | 77*
Cc1csc(SCc2nnc(-c3ccc(Cl)cc3)o2)n1 | 91* | -1% | -15% | -17% | 32*
COCCNC(=O)c1cnc2sc(N3CCCCC3)nn2c1=O | x | -7% | x | x | x
COc1ccc(NCc2nc3ccccc3n2CCOc2ccccc2)cc1 | 84* | 2% | -4% | 6% | 47*
NC(=S)N/N=C/c1ccccc1[N+](=O)[O-] | 8 | 1% | -11% | -1% | 1
O=C(Nc1cccc(-c2nc3ccccc3s2)c1)C1=COCCO1 | 50* | 1% | 17% | 2% | 44*
CC(=O)Nc1ccc(NC(=O)c2c(C)nc3ccccn23)cc1 | 32 | -9% | -7% | 4% | 4
CC(C)CC(=O)Nc1nc2c(s1)CC(C(C)(C)C)CC2 (stereo unspecified) | x | 9% | x | x | x
O=C(CC(=O)NC1CCCCC1)N/N=C/c1ccccc1F | -6 | -10% | -5%[11.4 µM] | x | -1
SMILES | Shiga toxin inh | AmpC inh detg | AmpC no deterg | NS1 function inh | CHX counter
O=C(CCc1ccccc1)NCC(=O)N/N=C/c1ccc2c(c1)OCO2 | 53* | 0% | -6% | 14% | 19*
COc1ccc(CNC(=S)Nc2ccccc2F)cc1 | 16 | -1% | -21% | 28% | 8
COc1cccc(C(=O)NCCn2ccc3ccccc32)c1 | 45* | u | -15% | -40% | 25*
Cc1ccc(C2CC(=O)NC(SCC(N)=O)=C2C#N)s1 (stereo unspecified) | 11 | -2% | -11% | x | -3
Cc1ccc2nc3c(cc2c1)CN(Cc1ccco1)C(=NCC1CCCO1)S3 (stereo unspecified) | -5 | 5% | -28% | -36% | -1
CC(C)(C)c1ccc(C(=O)NNC(=O)c2cccc(Br)c2)cc1 | 27 | -9% | -28% | 5% | 16*
